Assay [1] deals with Nuclear receptor subfamily 1 group I member 3 (Homo sapiens) (UniProt Q14994). The experiment in a line: qHTS assay to identify small molecule antagonists of the constitutive androstane receptor (CAR) signaling pathway (AID 1224838).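 Further: HepG2 cells stably expressing hCAR with CYP2B6 luciferase reporter stimulated by CITCO; nearly all actives have a fitted effect of over 40% in size.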 Further: potency means the concentration at half of the fitted maximal effect. Summed up:
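HepG2-CYP2B6-hCAR cells; 4 h pre-incubation; cpd (15 conc) + CITCO 50 nM final; 24 h, 37 C/5% CO2; ONE-Glo, luminescence.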
A general note: In qHTS, concentration-response curves come from the screen itself.

Assay [2] shares this target. The experiment in a line: qHTS assay to identify small molecule agonists of the constitutive androstane receptor (CAR) signaling pathway (AID 1224839).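 Further: HepG2 cells stably carrying human CAR and a CYP2B6 luciferase reporter; on the % scale 0 is the no-effect control and ±100 the full control effect; nearly all actives have a fitted effect of over 15% in size.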 In a few lines: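 Cells were plated and incubated 4 hrs, then dosed with compounds at 15 concentrations. PK11195 was added to 0.75 uM final. After 24 hrs at 37 C, luciferase luminescence was measured.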
Assay [3] can be described thus: qHTS assay to identify small molecule antagonists of the estrogen related receptor signaling pathway with the pleiotropic PPARgamma coactivator (PGC) from Tox21 10K library - cell viability counter screen (AID 1224840; active means well fitted cell-killing curve with a large enough effect in the repeat runs, not every such curve was filed as active; further: nearly all actives have a fitted effect of over 40% in size; further: potency means the concentration at half of the fitted maximal effect). In a few lines:
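PGC/ERR cells, 2,000/well; 6 h pre-incubation 37 C/5% CO2; cpd in DMSO via pin tool; 17.5 h 37 C; CellTiter-Fluor, 30 min; fluorescence.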

Assay [4] in a line: qHTS assay to identify small molecule agonists of the estrogen related receptor signaling pathway with the pleiotropic PPARgamma coactivator (PGC) from Tox21 10K library (AID 1224842). Further: nearly all actives have a fitted effect of over 15% in size. Further: potency means the concentration at half of the fitted maximal effect. On activation: on the % scale 0 is the no-effect control and ±100 the full control effect. Summed up:
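Luminescence from One-Glo (30 min, room temperature) measured after PGC/ERR cells had 18 h at 37 C with pinned compound (23 nL in DMSO). Cells had been seeded at 2,000 per well and pre-incubated 6 h.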

A short description of assay [5]: qHTS assay to identify small molecule agonists of the hypoxia (HIF-1) signaling pathway - cell viability counter screen (AID 1224844; calls by dose curve; further: nearly all actives have a fitted effect of over 50% in size; further: potency means the concentration at half of the fitted maximal effect). In a few lines: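 ME-180 HRE-bla cells, 2,000/well, 0.5% dialyzed FBS; 5 hr settle, 17 hr compound at 37C/5% CO2; CCF4-AM reporter read first, then CellTiter-Glo luminescence after 30 min RT.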
A short description of assay [6]: qHTS assay to identify small molecule agonists of H2AX - cell viability counter screen (AID 1224847; calls by dose curve; further: nearly all actives have a fitted effect of over 30% in size; further: potency means the concentration at half of the fitted maximal effect). Summed up: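 Cytotoxicity counter screen in wild-type CHO-K1 cells: a 3 hr compound treatment at 37C across 15 concentrations, followed by CellTiter-Glo luminescence to gauge viable cells.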
Assay [7] is described as follows: qHTS assay to identify small molecule antagonists of the estrogen related receptor (ERR) signaling pathway from Tox21 library (AID 1224848). Further: nearly all actives have a fitted effect of over 50% in size. Further: potency means the concentration at half of the fitted maximal effect. In a few lines:
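Antagonist-mode screen of the Tox21 10K library in an NTP-provided ERR reporter cell line; 18 h compound exposure at 37 C, luminescence measured with ONE-Glo.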

The nature of assay [8]: qHTS assay to identify small molecule agonists of the estrogen related receptor (ERR) signaling pathway from Tox21 library (AID 1224849; calls by dose curve; further: on the % scale 0 is the no-effect control and ±100 the full control effect; nearly all actives have a fitted effect of over 15% in size). Particulars: ERR reporter cell line, ONE-Glo luciferase, 18 h; at 92.4 µM (top of the series) unless noted. Summed up: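 ERR cells, 6 h pre-incubation 37 C/5% CO2; cpd in DMSO pinned; 18 h 37 C; ONE-Glo added, 30 min RT; luminescence read. Agonist mode, qHTS.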

Assay [9] is described as follows: qHTS RealTime-Glo MT Cell Viability Assay in HepG2 cells - 24 hour (AID 1224867). Further: nearly all actives have a fitted effect of over 50% in size. Further: potency means the concentration at half of the fitted maximal effect. Summed up:
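HepG2 suspension premixed with RealTime-Glo reagents is plated at 600 cells per well and left 5 h at 37 C/5% CO2. Compounds in DMSO then go in, and bioluminescence reflecting viable cell number is recorded over 40 h.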

Assay [10] in a line: qHTS RealTime-Glo MT Cell Viability Assay in HEK293 cells - 32 hour (AID 1224868). Further: potency means the concentration at half of the fitted maximal effect; nearly all actives have a fitted effect of over 50% in size. In a few lines:
(§1)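 Reads taken at 0, 8, 16, 24, 32 and 40 h from the same wells. HEK293 cells (600/well) carried RealTime-Glo reagents from seeding, with compound added after a 5 h settle at 37 C.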

Assay [11] is described as follows: A CellTox Green Cytotoxicity Assay to monitor cytotoxicity in HEK293 cells - 0 hour (AID 1224869). Further: nearly all actives have a fitted effect of over 50% in size. Further: potency means the concentration at half of the fitted maximal effect. On Cytotoxicity: on the % scale 0 is the no-effect control and ±100 the full control effect. In a few lines:
(§2)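 Nonlytic real-time cytotoxicity: HEK293 + CellTox Green reagent plated, 5 h preincubation, pintool compound addition (23 nL in DMSO), 37 C for 40 h, fluorescence measured at successive time points.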

A short description of assay [12]: qHTS RealTime-Glo MT Cell Viability Assay in HepG2 cells - 40 hour (AID 1224870). Further: nearly all actives have a fitted effect of over 50% in size. Further: potency means the concentration at half of the fitted maximal effect. Summed up: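 Real-time viability: cells seeded at 600 per well together with NanoLuc and cell-permeant prosubstrate, compounds added after 5 h incubation. Luminescence tracked at 0, 8, 16, 24, 32 and 40 h of exposure.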
The nature of assay [13]: qHTS RealTime-Glo MT Cell Viability Assay in HEK293 cells - 16 hour (AID 1224872). Further: nearly all actives have a fitted effect of over 50% in size. Further: potency means the concentration at half of the fitted maximal effect. In a few lines:
as §1

Assay [14] can be described thus: qHTS assay to identify small molecule antagonists of the constitutive androstane receptor (CAR) signaling pathway - cell viability counter screen (AID 1224837). Further: potency means the concentration at half of the fitted maximal effect; nearly all actives have a fitted effect of over 45% in size. In a few lines:
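HepG2-CYP2B6-hCAR cells, 2500/well, 4 hr pre-incubation; compound titration, 15 conc.; CITCO 50 nM final; 23 hr, 37 C/5% CO2; CellTiter-Fluor, fluorescence intensity.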

Assay [15] in a line: qHTS assay to identify small molecule antagonists of the estrogen related receptor signaling pathway with the pleiotropic PPARgamma coactivator (PGC) from Tox21 10K library (AID 1224841; call rule not given here; further: potency means the concentration at half of the fitted maximal effect). In a few lines: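 PGC/ERR cell line, 2,000 cells/well; 6 h pre-incubation 37 C/5% CO2; compounds (DMSO) pinned in; 18 h, 37 C; One-Glo, 30 min RT; luminescence.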
A short description of assay [16]: qHTS assay to identify small molecule agonists of H2AX (AID 1224845; active means well fitted activation curve with a large enough effect in the signal ratio in the repeat runs, not every such curve was filed as active; the % refers to the signal ratio; further: potency means the concentration at half of the fitted maximal effect). Summed up: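 Phospho-H2AX Ser139 measured by HTRF (ex 320 nm; em 665 and 620 nm) after 24 hr antibody incubation. Compounds, 15 concentrations, 0.76% DMSO, were applied to CHO-K1 cells for 3hr at 37C before lysis.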
Assay [17] is described as follows: A CellTox Green Cytotoxicity Assay to monitor cytotoxicity in HEK293 cells - 40 hour (AID 1224871). Further: nearly all actives have a fitted effect of over 45% in size. Further: potency means the concentration at half of the fitted maximal effect. In a few lines: as §2
Assay [18] deals with Thyrotropin receptor (Homo sapiens) (UniProt P16473). The experiment in a line: qHTS assay to identify small molecule agonists of the thyroid stimulating hormone receptor (TSHR) signaling pathway (AID 1224843; calls by dose curve; further: on the % scale 0 is the no-effect control and ±100 the full control effect; nearly all actives have a fitted effect of over 45% in size). Summed up: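 Screening of the Tox21 10K collection used HEK293 cells engineered with TSHR at 800 cells per well. After a 30-min room-temperature compound exposure, HTRF cAMP reagents were added and fluorescence recorded 1 h later.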

Assay [19] in a line: qHTS assay to identify small molecule agonists of the hypoxia (HIF-1) signaling pathway (AID 1224846; active means well fitted activation curve with a large enough effect in the signal ratio in the repeat runs, not every such curve was filed as active; the % refers to the signal ratio; further: on the % scale 0 is the no-effect control and ±100 the full control effect). In a few lines: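 Cell line: CellSensor HRE-bla ME-180; 2,000 cells/well; 0.5% dialyzed FBS; 5 h preincubation; DMSO compound pin transfer; 17 h, 37C, 5% CO2; CCF4-AM added; bla FRET signal scored for activation.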

Where “and” joins values, the source holds several entries; their conditions need not be identical. Identical values can stand only once. A number with no mark means an inactive call. Results filed as inconclusive are left out. Calls of active or inactive are those of the source. Unless noted, the call rests on the fitted dose curve; in most records, active means well fitted curve in the direction sought with a large enough effect in the repeat runs; inconclusive means weak or mixed curves; inactive means no such curve, though single readings can be large; an effect the other way counts as inactive or inconclusive.

Chain of Thyrotropin receptor (Homo sapiens) (P16473 whole entry, looked up): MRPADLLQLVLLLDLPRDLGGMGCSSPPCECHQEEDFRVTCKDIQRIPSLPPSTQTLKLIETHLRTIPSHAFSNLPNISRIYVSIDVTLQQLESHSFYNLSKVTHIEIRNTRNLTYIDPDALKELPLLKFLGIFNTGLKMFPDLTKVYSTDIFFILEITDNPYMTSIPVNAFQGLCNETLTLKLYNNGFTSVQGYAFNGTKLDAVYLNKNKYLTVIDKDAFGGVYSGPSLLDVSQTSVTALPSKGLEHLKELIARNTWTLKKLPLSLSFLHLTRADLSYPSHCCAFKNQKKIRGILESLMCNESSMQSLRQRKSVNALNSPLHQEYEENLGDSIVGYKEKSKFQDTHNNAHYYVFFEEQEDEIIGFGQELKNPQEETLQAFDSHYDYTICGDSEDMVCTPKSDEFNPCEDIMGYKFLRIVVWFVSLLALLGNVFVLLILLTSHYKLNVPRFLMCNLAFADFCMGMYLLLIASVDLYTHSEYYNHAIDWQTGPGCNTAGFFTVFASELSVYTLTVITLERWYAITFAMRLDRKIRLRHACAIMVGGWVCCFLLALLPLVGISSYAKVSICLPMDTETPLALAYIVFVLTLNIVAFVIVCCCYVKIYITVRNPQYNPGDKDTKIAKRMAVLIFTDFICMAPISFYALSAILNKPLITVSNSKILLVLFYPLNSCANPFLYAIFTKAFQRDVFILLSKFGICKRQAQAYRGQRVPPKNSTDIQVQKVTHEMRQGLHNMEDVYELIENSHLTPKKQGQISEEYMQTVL
Chain of Nuclear receptor subfamily 1 group I member 3 (Homo sapiens) (Q14994 whole entry, looked up): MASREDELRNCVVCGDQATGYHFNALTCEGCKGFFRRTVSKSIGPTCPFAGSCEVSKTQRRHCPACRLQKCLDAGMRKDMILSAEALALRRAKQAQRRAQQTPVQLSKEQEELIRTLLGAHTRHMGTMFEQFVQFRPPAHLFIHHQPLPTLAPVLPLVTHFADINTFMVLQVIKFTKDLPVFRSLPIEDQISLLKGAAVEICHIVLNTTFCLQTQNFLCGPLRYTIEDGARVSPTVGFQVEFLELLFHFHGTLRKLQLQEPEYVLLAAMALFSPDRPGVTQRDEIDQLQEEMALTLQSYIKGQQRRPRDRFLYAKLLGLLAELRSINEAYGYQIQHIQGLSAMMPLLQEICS

Regarding `CCN=c1cc2oc3cc(NCC)c(C)cc3c(-c3ccccc3C(=O)OCC)c-2cc1C`, the Potency was 54.3 µM (active) and 54.5 µM (active) in [1]; 38.9 µM (active) in assay [5]; 7.1 µM (active) and 31.8 µM (active) in [6]; 108 nM (active) and 122 nM (active) in [7]; 43.5 µM (active) and 24.5 µM (active) in assay [9]; 1.09 µM (active) and 1.38 µM (active) in [10]. Further, the Potency in assay [11] is 6.89 µM (active) and 6.92 µM (active); in assay [12], 43.5 µM (active) and 21.9 µM (active); in assay [13] it was 8.68 µM (active) and 6.17 µM (active). Also, the Potency entry in assay [2], in assay [3] and in [4] was “inactive” in each case. Moreover, the activity change, positive = activation in assay [8] was -79.8% and -73.2%.

Turning to `COC(=O)C1=C(C)NC(C)=C(C(=O)OCCCN2CCC(c3ccccc3)(c3ccccc3)CC2)C1c1cccc([N+](=O)[O-])c1` (stereo not drawn), the Potency in assay [14] is 23.7 µM (active); in [3] it was 26.6 µM (active); in [15], 10.6 µM (active); in [5], 21.3 µM (active); in assay [7] it was 10.6 µM (active); in assay [10] it was 10.7 µM (active). Besides, the Potency in assay [13] is 9.52 µM (active). The Potency result in [4], in [16] and in assay [17] was “inactive” throughout. Also, the activity change, positive = activation in [8] was -67.7% [at 42.5 µM].

On to `C[n+]1c2cc(N)ccc2cc2ccc(N)cc21` (tested in a mixture with another compound), for which, in assay [5], the Potency result was “inactive”. Moreover, the Potency in [10] was 5.35 µM (active); in assay [11] it was 23.9 µM (active); in assay [17] it was 23.9 µM (active); in assay [13], 21.3 µM (active).

Take `CC(C(O)c1ccccc1)N(C)CCOC(c1ccccc1)c1ccccc1` (stereo not drawn): the Potency entry in assay [4], in [18] and in [5] was “inactive” throughout. Further, the outcome in assay [19] was inactive. The Potency is 23.7 µM (active) in assay [7], 23.9 µM (active) in assay [10], 26.8 µM (active) in assay [17] and 21.3 µM (active) in assay [13]. The activity change, positive = activation in assay [8] is -45.6% [at 42.5 µM].

Regarding `CCCCCCOc1ccc(O)cc1`, the Potency result in assay [1], in assay [3], in [15], in assay [18], in assay [7] and in [12] was “inactive” each time. Besides, the Potency was 13.7 µM (active) in assay [4]; 54.9 µM (active) in assay [5]; 11.3 µM (active) in [16]; 113 µM (active) in assay [6]; 19.5 µM (active) in assay [17]; 0.0617 µM (active) in [13]. In addition, in assay [8], the activity change, positive = activation is 0.107%.

As for `NC1(c2ccc(-c3nc4ccn5c(=O)[nH]nc5c4cc3-c3ccccc3)cc2)CCC1`, the Potency was 11.9 µM (active) in [1]; 15 µM (active) in assay [3]; 3.35 µM (active) in assay [15]; 2.13 µM (active) in assay [5]; 3.35 µM (active) in assay [7]; 23.9 µM (active) in assay [9]. In addition, the results for the Potency in assay [10], in [17] and in assay [13] were 1.9 µM (active), 26.8 µM (active) and 6.01 µM (active), respectively. Besides, the Potency result in [2], in assay [4], in assay [18] and in [11] was “inactive” in each case. Also, the activity change, positive = activation in assay [8] is -52.3% [at 42.5 µM].

In the case of `COc1ccc2sc(C(=O)Nc3nnn[nH]3)c(OC(C)C)c2c1`, the Potency in assay [1] is 27.2 µM (active); in [15], 24.2 µM (active); in assay [5], 24.5 µM (active); in assay [7], 24.2 µM (active); in assay [10], 27.4 µM (active). Besides, the Potency result in assay [2], in assay [4], in [18], in [16], in assay [6] and in assay [9] was “inactive” in each case. Also, the Potency entry in assay [13] is “inactive”. Further, the activity change, positive = activation in [8] is -42.5%.

Source of the values: PubChem BioAssay (Tox21).
